# Laboratory results taken from PubChem BioAssay AID1159580 (chemical genetic matrix, 2015).
# Hit rate of the full screen: of about 5,500 compounds, about 2,000 (36%) were called active. Inconclusive results (about 18%) are left out. Some of the results follow. Values without a mark were called inactive. Cut-off read from the data, not from the text of the source: active = normalized growth mostly below about 0.91 (no sharp cut-off); inconclusive = no clear call, values can overlap the other calls; inactive = mostly above about 0.92.
# Experiment: chemical genetic growth profiling, strain panel (AID 1159580);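 note: tested at 20 µM; growth read once vehicle control cultures reached saturation at 30 °C; 1 = growth at the plate median or of vehicle wells; lower values mean less growth of the strain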
# Conditions: S. cerevisiae deletion strains, growth OD
smiles,measurement,setting,value
CC(=O)O[C@H]1CC[C@@]2(C)C(=CCC3C2CC[C@]2(C)C(=O)CCC32)C1 (stereo partly drawn),normalized growth,"locus YAL013W, strain DEP1, stronger effect = lower value",0.775 (active)
same,normalized growth,"locus YAL021C, strain ccr4, stronger effect = lower value",0.877 (active)
same,normalized growth,"locus YAL026C, strain drs2, stronger effect = lower value",0.6 (active)
same,normalized growth,"locus YAL030W, strain snc1, stronger effect = lower value",1.02
same,normalized growth,"locus YBL061C, strain skt5, stronger effect = lower value",1.02
same,normalized growth,"locus YBR009C, strain hhf1, stronger effect = lower value",0.908
same,normalized growth,"locus YBR021W, strain FUR4, stronger effect = lower value",0.833 (active)
same,normalized growth,"locus YBR023C, strain chs3, stronger effect = lower value",0.961
same,normalized growth,"locus YBR171W, strain sec66, stronger effect = lower value",1.02
same,normalized growth,"locus YBR229C, strain ROT2, stronger effect = lower value",1
same,normalized growth,"locus YBR231C, strain swc5, stronger effect = lower value",1.04
same,normalized growth,"locus YBR279W, strain paf1, stronger effect = lower value",0.975
same,normalized growth,"locus YCL011C, strain gbp2, stronger effect = lower value",0.912
same,normalized growth,"locus YCL016C, strain dcc1, stronger effect = lower value",0.917
same,normalized growth,"locus YCL029C, strain bik1, stronger effect = lower value",0.895 (active)
same,normalized growth,"locus YCL069W, strain vba3, stronger effect = lower value",0.951
same,normalized growth,"locus YCR088W, strain abp1, stronger effect = lower value",1.05
same,normalized growth,"locus YDL005C, strain med2, stronger effect = lower value",1.02
same,normalized growth,"locus YDL035C, strain GPR1, stronger effect = lower value",0.686 (active)
same,normalized growth,"locus YDL040C, strain nat1, stronger effect = lower value",1.03
same,normalized growth,"locus YDL074C, strain BRE1, stronger effect = lower value",0.612 (active)
same,normalized growth,"locus YDL101C, strain DUN1, stronger effect = lower value",0.981
same,normalized growth,"locus YDL185W, strain tfp1, stronger effect = lower value",1.01
same,normalized growth,"locus YDL192W, strain arf1, stronger effect = lower value",1.01
same,normalized growth,"locus YDR001C, strain nth1, stronger effect = lower value",1.04
same,normalized growth,"locus YDR069C, strain doa4, stronger effect = lower value",1.02
same,normalized growth,"locus YDR101C, strain arx1, stronger effect = lower value",0.932
same,normalized growth,"locus YDR137W, strain rgp1, stronger effect = lower value",0.568 (active)
same,normalized growth,"locus YDR159W, strain sac3, stronger effect = lower value",1.01
same,normalized growth,"locus YDR162C, strain NBP2, stronger effect = lower value",0.596 (active)
same,normalized growth,"locus YDR195W, strain ref2",1.3 [resistant] (active)
same,normalized growth,"locus YDR297W, strain sur2, stronger effect = lower value",0.99
same,normalized growth,"locus YDR318W, strain mcm21, stronger effect = lower value",0.844 (active)
same,normalized growth,"locus YDR334W, strain swr1, stronger effect = lower value",1.06
same,normalized growth,"locus YDR335W, strain msn5, stronger effect = lower value",0.937
same,normalized growth,"locus YDR388W, stronger effect = lower value",1.02
same,normalized growth,"locus YDR392W, strain spt3, stronger effect = lower value",0.43 (active)
same,normalized growth,"locus YDR502C, strain sam2, stronger effect = lower value",0.843 (active)
same,normalized growth,"locus YEL003W, strain gim4, stronger effect = lower value",0.942
same,normalized growth,"locus YEL037C, strain rad23, stronger effect = lower value",0.994
same,normalized growth,"locus YEL061C, strain CIN8 (second series), stronger effect = lower value",1.02
same,normalized growth,"locus YEL061C, strain CIN8, stronger effect = lower value",0.928
same,normalized growth,"locus YER015W, strain faa2, stronger effect = lower value",0.948
same,normalized growth,"locus YER016W, strain bim1, stronger effect = lower value",1.02
same,normalized growth,"locus YER110C, stronger effect = lower value",1.03
same,normalized growth,"locus YER111C, strain swi4, stronger effect = lower value",1.03
same,normalized growth,"locus YER155C, strain BEM2 (second series), stronger effect = lower value",0.991
same,normalized growth,"locus YER155C, strain BEM2, stronger effect = lower value",0.752 (active)
same,normalized growth,"locus YER167W, strain BCK2, stronger effect = lower value",0.892 (active)
same,normalized growth,"locus YFR010W, strain ubp6, stronger effect = lower value",0.96
same,normalized growth,"locus YGL078C, strain dbp3, stronger effect = lower value",0.979
same,normalized growth,"locus YGL086W, strain mad1, stronger effect = lower value",0.884 (active)
same,normalized growth,"locus YGL167C, strain pmr1, stronger effect = lower value",1.02
same,normalized growth,"locus YGL173C, strain kem1, stronger effect = lower value",1
same,normalized growth,"locus YGL227W, strain vid30, stronger effect = lower value",1.04
same,normalized growth,"locus YGL240W, strain doc1, stronger effect = lower value",1.02
same,normalized growth,"locus YGL248W, strain PDE1, stronger effect = lower value",0.721 (active)
same,normalized growth,"locus YGL253W, strain hxk2, stronger effect = lower value",0.939
same,normalized growth,"locus YGR135W, strain pre9, stronger effect = lower value",0.884 (active)
same,normalized growth,"locus YGR229C, strain SMI1, stronger effect = lower value",0.813
same,normalized growth,"locus YGR252W, strain gcn5, stronger effect = lower value",0.81
same,normalized growth,"locus YHR013C, strain ard1, stronger effect = lower value",0.966
same,normalized growth,"locus YHR027C, strain rpn1, stronger effect = lower value",1.02
same,normalized growth,"locus YHR030C, strain SLT2, stronger effect = lower value",0.779 (active)
same,normalized growth,"locus YHR079C, strain IRE1 (second series), stronger effect = lower value",0.962
same,normalized growth,"locus YHR094C, strain hxt1, stronger effect = lower value",1.04
same,normalized growth,"locus YHR129C, strain ARP1, stronger effect = lower value",0.788 (active)
same,normalized growth,"locus YHR142W, strain chs7, stronger effect = lower value",0.877
same,normalized growth,"locus YHR200W, strain rpn10, stronger effect = lower value",0.961
same,normalized growth,"locus YIL066C, strain RNR3, stronger effect = lower value",0.812 (active)
same,normalized growth,"locus YIL073C, strain SPO22, stronger effect = lower value",0.679
same,normalized growth,"locus YIL125W, strain kgd1, stronger effect = lower value",1
same,normalized growth,"locus YIR030C, strain dcg1, stronger effect = lower value",1.02
same,normalized growth,"locus YJL092W, strain hpr5, stronger effect = lower value",1
same,normalized growth,"locus YJL095W, strain BCK1 (second series), stronger effect = lower value",1.01
same,normalized growth,"locus YJL095W, strain BCK1, stronger effect = lower value",0.433 (active)
same,normalized growth,"locus YJL115W, strain asf1, stronger effect = lower value",1.05
same,normalized growth,"locus YJL129C, strain trk1, stronger effect = lower value",0.939
same,normalized growth,"locus YJL134W, strain LCB3, stronger effect = lower value",1.02
same,normalized growth,"locus YJL154C, strain vps35, stronger effect = lower value",1.03
same,normalized growth,"locus YJL164C, strain tpk1, stronger effect = lower value",0.906 (active)
same,normalized growth,"locus YJL166W, strain qcr8, stronger effect = lower value",0.903
same,normalized growth,"locus YJL168C, strain set2, stronger effect = lower value",1.02
same,normalized growth,"locus YJL187C, strain SWE1 (second series), stronger effect = lower value",0.887
same,normalized growth,"locus YJR043C, strain POL32, stronger effect = lower value",0.857
same,normalized growth,"locus YJR075W, strain HOC1, stronger effect = lower value",0.887
same,normalized growth,"locus YKL009W, strain mrt4, stronger effect = lower value",0.938
same,normalized growth,"locus YKL068W, stronger effect = lower value",1.03
same,normalized growth,"locus YKL085W, strain MDH1 (second series), stronger effect = lower value",0.964
same,normalized growth,"locus YKL085W, strain MDH1, stronger effect = lower value",0.964
same,normalized growth,"locus YKL160W, strain elf1, stronger effect = lower value",0.906
same,normalized growth,"locus YKL190W, strain CNB1, stronger effect = lower value",0.945
same,normalized growth,"locus YKR001C, strain vps1, stronger effect = lower value",0.961
same,normalized growth,"locus YKR026C, strain gcn3, stronger effect = lower value",1.05
same,normalized growth,"locus YKR091W, strain srl3, stronger effect = lower value",1.03
same,normalized growth,"locus YLL001W, strain dnm1, stronger effect = lower value",0.918
same,normalized growth,"locus YLL026W, stronger effect = lower value",1.02
same,normalized growth,"locus YLL041C, strain sdh2, stronger effect = lower value",1.03
same,normalized growth,"locus YLR027C, strain aat2, stronger effect = lower value",0.954
same,normalized growth,"locus YLR039C, strain RIC1, stronger effect = lower value",0.403 (active)
same,normalized growth,"locus YLR058C, strain SHM2, stronger effect = lower value",0.892
same,normalized growth,"locus YLR102C, strain apc9, stronger effect = lower value",1.04
same,normalized growth,"locus YLR221C, strain rsa3, stronger effect = lower value",0.966
same,normalized growth,"locus YLR258W, strain gsy2, stronger effect = lower value",0.952
same,normalized growth,"locus YLR262C, strain YPT6 (second series), stronger effect = lower value",0.514 (active)
same,normalized growth,"locus YLR262C, strain YPT6, stronger effect = lower value",0.413 (active)
same,normalized growth,"locus YLR268W, strain sec22, stronger effect = lower value",0.887
same,normalized growth,"locus YLR320W, strain mms22, stronger effect = lower value",0.846 (active)
same,normalized growth,"locus YLR330W, strain CHS5, stronger effect = lower value",0.814 (active)
same,normalized growth,"locus YLR342W, strain FKS1 (second series), stronger effect = lower value",0.742 (active)
same,normalized growth,"locus YLR342W, strain FKS1, stronger effect = lower value",0.976
same,normalized growth,"locus YLR357W, strain rsc2, stronger effect = lower value",1.1
same,normalized growth,"locus YLR370C, strain arc18, stronger effect = lower value",1.01
same,normalized growth,"locus YLR371W, strain rom2, stronger effect = lower value",1.02
same,normalized growth,"locus YLR384C, strain iki3, stronger effect = lower value",1.03
same,normalized growth,"locus YLR418C, strain cdc73, stronger effect = lower value",0.698 (active)
same,normalized growth,"locus YML016C, strain PPZ1, stronger effect = lower value",0.947
same,normalized growth,"locus YML032C, strain rad52, stronger effect = lower value",0.866 (active)
same,normalized growth,"locus YML120C, strain ndi1, stronger effect = lower value",0.928
same,normalized growth,"locus YML124C, strain tub3, stronger effect = lower value",1.03
same,normalized growth,"locus YMR058W, strain fet3, stronger effect = lower value",0.988
same,normalized growth,"locus YMR078C, strain ctf18, stronger effect = lower value",1.01
same,normalized growth,"locus YMR125W, strain sto1, stronger effect = lower value",1.05
same,normalized growth,"locus YMR129W, stronger effect = lower value",1.03
same,normalized growth,"locus YMR205C, strain PFK2, stronger effect = lower value",0.876
same,normalized growth,"locus YMR223W, strain ubp8, stronger effect = lower value",0.878 (active)
same,normalized growth,"locus YMR231W, strain pep5, stronger effect = lower value",1.01
same,normalized growth,"locus YMR263W, strain SAP30, stronger effect = lower value",0.943
same,normalized growth,"locus YMR307W, strain GAS1, stronger effect = lower value",0.865
same,normalized growth,"locus YNL067W, strain RPL9B, stronger effect = lower value",0.887
same,normalized growth,"locus YNL071W, strain lat1, stronger effect = lower value",0.758 (active)
same,normalized growth,"locus YNL209W, strain ssb2, stronger effect = lower value",0.942
same,normalized growth,"locus YNL233W, strain BNI4, stronger effect = lower value",0.724 (active)
same,normalized growth,"locus YNL248C, strain rpa49, stronger effect = lower value",0.98
same,normalized growth,"locus YNL250W, strain rad50, stronger effect = lower value",0.914
same,normalized growth,"locus YNL271C, strain bni1, stronger effect = lower value",0.965
same,normalized growth,"locus YNL298W, strain CLA4, stronger effect = lower value",0.859 (active)
same,normalized growth,"locus YNL307C, strain MCK1, stronger effect = lower value",0.516 (active)
same,normalized growth,"locus YNL322C, strain KRE1 (second series), stronger effect = lower value",1.04
same,normalized growth,"locus YNR049C, strain mso1, stronger effect = lower value",1.04
same,normalized growth,"locus YNR052C, strain pop2, stronger effect = lower value",0.85 (active)
same,normalized growth,"locus YOL012C, strain htz1",1.72
same,normalized growth,"locus YOL147C, strain pex11, stronger effect = lower value",0.92 (active)
same,normalized growth,"locus YOR001W, strain rrp6, stronger effect = lower value",0.969
same,normalized growth,"locus YOR061W, strain CKA2, stronger effect = lower value",0.89
same,normalized growth,"locus YOR069W, strain VPS5, stronger effect = lower value",0.988
same,normalized growth,"locus YOR070C, strain gyp1, stronger effect = lower value",0.937
same,normalized growth,"locus YOR080W, strain dia2, stronger effect = lower value",1
same,normalized growth,"locus YOR083W, strain WHI5, stronger effect = lower value",0.903
same,normalized growth,"locus YOR106W, strain vam3, stronger effect = lower value",0.883
same,normalized growth,"locus YOR136W, strain idh2, stronger effect = lower value",0.95
same,normalized growth,"locus YOR144C, strain elg1, stronger effect = lower value",0.989
same,normalized growth,"locus YOR184W, strain ser1, stronger effect = lower value",0.477 (active)
same,normalized growth,"locus YOR265W, strain rbl2, stronger effect = lower value",0.973
same,normalized growth,"locus YOR270C, strain vph1, stronger effect = lower value",1.05
same,normalized growth,"locus YOR290C, strain snf2, stronger effect = lower value",0.881
same,normalized growth,"locus YOR316C, strain cot1, stronger effect = lower value",1.02
same,normalized growth,"locus YPL051W, strain arl3, stronger effect = lower value",0.953
same,normalized growth,"locus YPL055C, strain LGE1, stronger effect = lower value",0.594 (active)
same,normalized growth,"locus YPL078C, strain atp4, stronger effect = lower value",0.891 (active)
same,normalized growth,"locus YPL106C, strain sse1, stronger effect = lower value",1.22 [resistant] (active)
same,normalized growth,"locus YPL240C, strain hsp82, stronger effect = lower value",0.983
same,normalized growth,"locus YPL241C, strain CIN2, stronger effect = lower value",1
same,normalized growth,"locus YPR119W, strain clb2, stronger effect = lower value",1.04
same,normalized growth,"locus YPR141C, strain kar3, stronger effect = lower value",1.04
same,normalized growth,"locus YPR163C, strain tif3, stronger effect = lower value",0.941
same,normalized growth,"locus YPR167C, strain met16, stronger effect = lower value",0.97
same,normalized growth,"strain wtn01, stronger effect = lower value",0.848 (active)
